Source: PubChem
ALOX12 inhib: inhibitors of human 12-lipoxygenase (ALOX12). Potency, µM (highest dose often 57.1 µM), inactives show top-dose activity change, negative = inhibition, hits mostly inhibitors. purified 12-hLO, xylenol orange hydroperoxide absorbance. P18054. actives 0.12% (n = 150,000); further: potency means the concentration at half of the fitted maximal effect; nearly all actives have a fitted effect of over 55% in size
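Purified human 12hLO (150 nM final) was preincubated with compounds for 15 min at room temperature in 25 mM Hepes pH 7.0, 0.01% Triton X-100, then reacted with 40 uM arachidonic acid for 30 min. Hydroperoxide was detected with ferrous iron/xylenol orange.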
IMPase cell inh: cell-permeable inhibitors of inositol monophosphatase (IMPase); P97697; CHO-M1 cells, IP1 accumulation, HTRF TR-FRET ratio; inhibition (IP1 accumulation), % at 46.1 µM; 120,000 tested, under 10 active; active means well fitted curve in the direction sought with a large enough effect in the signal ratio, not every such curve was filed as active; inconclusive means small, poorly fitted or top-dose-only effect, or a change in a side signal; inactive means no such curve, though single readings can be large or run the other way; the % refers to the signal ratio;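 further: cells stimulated with carbachol in lithium chloride buffer; plate controls were DMSO basal wells for no effect and reference inhibitor wells for full effect; higher means more IMPase inhibition seen as more IP1 and lower FRET ratio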
Target sequence (P97697 whole entry, looked up): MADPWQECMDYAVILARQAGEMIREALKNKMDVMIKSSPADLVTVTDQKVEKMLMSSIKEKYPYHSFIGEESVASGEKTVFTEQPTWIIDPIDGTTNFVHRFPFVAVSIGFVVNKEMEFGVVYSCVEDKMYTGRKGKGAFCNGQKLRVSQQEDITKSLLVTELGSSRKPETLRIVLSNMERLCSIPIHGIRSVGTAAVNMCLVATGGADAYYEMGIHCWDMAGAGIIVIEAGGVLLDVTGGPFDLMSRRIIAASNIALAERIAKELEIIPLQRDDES
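Elevated IP1 in lysates lowers TR-FRET signal (665/620 ratio and 620 channel reported). Cells were CHO-M1, given carbachol (50 uM as added) plus 50mM LiCl, pH 7.4, 30 min, 37C; compounds titrated up to 46 uM; AC50 by Hill equation.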
IMPase Li cell: IMPase inhibition in cells with lithium potentiation; CHO-M1 cells, IP1 TR-FRET (IP-One), carbachol + lithium; Potency, µM (doses to about 59.4 µM), inactives show top-dose activity, negative = IMPase inhibition, most hits filed as inhibitors; actives 0.35% (n = 210,000);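 further: IP1 builds up when IMPase is blocked and the TR-FRET signal falls; potency means the concentration at half of the fitted maximal effect; plate controls were basal vehicle for no effect and high inhibitor control for full effect; nearly all actives have a fitted effect of over 50% in size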
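CHO cells stably expressing M1 receptor (2000/well) were cultured 16–30 h, then exposed to compounds with a small lithium addition for 30 min at 37C. IP1 was measured by TR-FRET competition; AC50 from Hill fits.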
PNC inhibitor: blocks assembly of the perinucleolar compartment; PC3M PTB-GFP, PNC prevalence imaging, 16 h; hits give low values; activity change (PNC), negative = inhibition, % at 10 µM; actives 3.1% (n = 140,000); AID 2417;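 active means readout at or below -70, meaning at least 70% loss of cells showing the perinucleolar compartment, a nuclear body marking cancer cells; inconclusive means readout between -30 and a set limit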;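 further: plate controls were DMSO wells for no effect and camptothecin positive control wells for full effect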
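Compounds are pinned in duplicate onto adhered PC3M cells stably expressing GFP-tagged PTB and incubated 16 h at 37 C. Cells are then fixed, nuclei stained with Hoechst, and PNC-positive cells counted.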
* hit, by the source's call; ? = inconclusive; · = no result given; [ ] = remark or other dose. This excerpt belongs to a sample that is enriched for hits. Unless noted, the call rests on the fitted dose curve; in most records, active means well fitted curve in the direction sought with a large enough effect; inconclusive means small, poorly fitted or top-dose-only effect, or another doubt; inactive means no such curve, though single readings can be large; an effect the other way counts as inactive or inconclusive. Unless noted, on the % scale 0 is the no-effect control and ±100 the full control effect.

SMILES | ALOX12 inhib | IMPase cell inh | IMPase Li cell | PNC inhibitor
O=C(NC1CCCCC1NC(=O)c1ccco1)c1ccco1 (stereo unspecified) | 1% | 9 | 7% | -85*
O=C1C=C(NNC(=O)c2ccccc2Br)CCC1 | 2% | · | 3% | 124
CCOc1cc(/C=N/NC(=O)c2nn(C)cc2Br)ccc1OCc1ccccc1Cl | -2% | · | 2% | -112*
CC(N=C1NS(=O)(=O)c2ccccc21)C(=O)NCc1ccc2c(c1)OCO2 (stereo unspecified) | 6% | 3 | 15%[38.3 µM] | 71
O=S(=O)(c1cccc(C(F)(F)F)c1)N1c2ccccc2-n2cccc2[C@H]1c1cccnc1 | -6%[11.4 µM] | · | 14% | ·
CC(NC(=O)c1ccccc1NC(=O)c1ccccc1)C(=O)N1CCOCC1 (stereo unspecified) | 0% | · | -5% | -97*
CN1CC=C2C(C#N)=C(N)C(C#N)(C#N)C(CCc3ccccc3)C2C1 (stereo unspecified) | -4% | 5 | 4% | -14
Cc1cc(-c2ccccc2)nc(SCC(=O)N2CCCC2)n1 | · | · | -3% | ·
O=C(Cn1nc(-c2ccccc2)c2ccccc2c1=O)Nc1ccc2c(c1)nc1n2CCOC1 | -7% | 8 | -6%[38.3 µM] | 18
CCOC(=O)c1c(C)[nH]c(=S)c(C#N)c1-c1ccc(OC)cc1 | -14% | ? | 5%[38.3 µM] | 23
CCOC(=O)c1c(Nc2cccc(C)c2)nnc(-c2ccccc2)c1-c1ccccc1 | · | 17 | · | ·
Cc1ccc2[nH]c3c(NCCN4CCOCC4)ncnc3c2c1 | 6% | 7 | 29%[38.3 µM] | -84*
Cn1c(=O)c2[nH]c(COCc3nc4c([nH]3)c(=O)n(C)c(=O)n4C)nc2n(C)c1=O | 2%[11.4 µM] | · | -7% | ·
CC[C@H]1CN(C)[C@H]2Cc3c([nH]c4ccccc34)C(=O)C[C@H]1[C@H]2C(=O)OC | 4%[11.4 µM] | · | -3% | ·
Cc1ccc(S(=O)(=O)CC(=O)N2CCCC2)cc1 | -1% | -7 | 4% | -100*
CC1(C)CC(NC(=O)C23CCC(C)(C(=O)C2=O)C3(C)C)CC(C)(C)N1 (stereo unspecified) | · | · | 0% | ·
CCOC(=O)C1CCN(c2c(N3CCN(c4ccccc4OC)CC3)c(=O)c2=O)CC1 | 2% | -3 | 6% | -82*
CN(C)Cc1ccccc1-c1cc(NCc2ccccc2)ncn1 | · | · | 15% | ·
COc1cc(OC)cc(-c2nc3ccccc3c(=O)n2OC(=O)c2ccc(Br)cc2)c1 | -15% | · | -5% | -116*
COCCNC(=O)/C=C/c1c(Cl)cccc1Cl | -4% | · | 8% | ?
COc1ccc(CCNC(=O)C2CCN(S(C)(=O)=O)CC2)cc1OC | -1% | -5[1.84 µM] | 12%[38.3 µM] | -10
COc1ccc(CN[C@H](C)C(=O)O)cc1 | -4%[11.4 µM] | · | 0% | ·
COc1cccc(N2CCN(C(=S)NCCc3ccccc3)CC2)c1 | -6% | 18 | 34%[38.3 µM] | -92*
Cc1cc(C)cc(NC(=O)CCNS(=O)(=O)c2ccc3c(c2)oc(=O)n3C)c1 | -2% | -8 | 9% | -100*
C=CCOc1cccc(C2C(C(=O)c3ccco3)=C(O)C(=O)N2CCN(CC)CC)c1 (stereo unspecified) | 5% | -7 | -27%[38.3 µM] | -134*
SMILES | ALOX12 inhib | IMPase cell inh | IMPase Li cell | PNC inhibitor
CCOC(=O)c1ccc(NC(=O)CSc2nnc(CNc3ccc(C)cc3)n2C)cc1 | -6% | 6 | 2% | -100*
Cc1cccc(-n2c3nc(=O)[nH]c(=O)c-3cc3cc([N+](=O)[O-])ccc32)c1 | 0% | · | 11% | -16
COc1ccc(Cl)cc1NC(=O)CSc1nnc(Cc2cccn2C)n1-c1ccc(F)cc1 | -2% | -3 | 1% | -85*
O=C(CN1CCN(Cc2ccc(Cl)cc2)CC1)N/N=C/c1c[nH]c2ccccc12 | -4% | · | 5% | -27
CCCCOc1ccc(C(=O)Nc2ccncc2)cc1 | 5% | 2 | 9%[38.3 µM] | -118*
N#C/C(=C/c1ccccc1)C(=O)NCc1ccccc1 | · | · | 4% | ·
O=C(c1ccco1)N1CCN(C(=O)C2CC2)CC1 | 3% | · | -2% | -6
CC(C)N(C(=O)CSc1nnc(NC(=O)C2CCC2)s1)C(C)C | 7% | -4 | 22%[38.3 µM] | -102*
CC(C)NC(=O)CSc1nc(N)c(NC(=O)c2ccccc2F)c(=O)[nH]1 | 0% | · | -9% | -91*
COc1ccc(/C=C2\CCCC3C2=NC(=S)NC3c2ccc(OC)cc2)cc1 (stereo unspecified) | 14µM* | · | 9% | 40
CC(OC(=O)/C=C/c1ccco1)C(=O)Nc1cccc([N+](=O)[O-])c1 (stereo unspecified) | -3% | 1 | 32% | -84*
O=C(NCCCN1CCOCC1)c1ccc2c(=O)n(CCc3ccccc3)c(=O)[nH]c2c1 | 3% | 4 | 27%[38.3 µM] | -95*
Cc1sc2nc(CN3CCOCC3)[nH]c(=O)c2c1-c1ccccc1 | -4% | · | -13% | -110*
CC(=O)c1sc(Nc2ccccn2)nc1C | -2% | ? | 14µM* | ?
CCOc1ccc(C2C(C(=O)c3ccco3)=C(O)C(=O)N2CCCn2ccnc2)cc1 (stereo unspecified) | -12% | -1 | -15%[38.3 µM] | ?
COc1ccccc1NCCC(=O)OCC(=O)NC1CCCC(C)C1C (stereo unspecified) | -2% | · | 3% | -21
CC(N)(Cc1ccc(O)c(O)c1)C(=O)O (stereo unspecified) | · | · | -2% | ·
C[C@H]1C(O)[C@@]23CCC4C5(C=[N+](CCO)C[C@]4(C)CCC5)C2C[C@@H]1C3 (stereo partly specified) | · | · | 1% | ·
COc1ccc(-c2cc(=O)[nH]c(=S)[nH]2)cc1 | · | · | -3% | ·
CCN(CC)S(=O)(=O)c1ccc(C)c(NC(=O)CSc2nc3ccccc3[nH]2)c1 | -3% | · | 9% | -92*
CCOC(=O)C1=C(C)C(c2ccccc2OC)NC(=S)N1 (stereo unspecified) | -9% | 10 | -2%[38.3 µM] | ?
O=[N+]([O-])c1ccc(Cl)c(CNc2ncnc3c2ncn3[C@@H]2CCCCO2)c1 | 0%[11.4 µM] | · | 8% | ·
Cc1ccc(C(=O)N/N=C(\CC(C)C)c2ccccc2)cc1 | 1% | · | 3% | -105*
COc1cccc(OCc2nc3ccccc3c(=O)n2N)c1 | 0% | 7 | 22%[38.3 µM] | -29
Cc1cccc(Nc2nnc(SCC(=O)NCc3cccs3)s2)c1C | -3% | · | 0% | -10
SMILES | ALOX12 inhib | IMPase cell inh | IMPase Li cell | PNC inhibitor
COc1ccc(N2C(=O)C(Cl)=C(N(CCO)Cc3ccccc3)C2=O)cc1 | -11% | 2 | -8%[38.3 µM] | -125*
Cc1cccc(CSC(=N)N)c1 | 2% | -9 | · | -115*
CSc1ncccc1C(=O)OCc1ccccc1 | -10% | 2 | -10%[38.3 µM] | 30
Cc1c(Cl)cccc1NC(=S)NCCC(C)C | -13% | 6 | -5% | ?
CCCCCCn1c(CN2CCN(C)CC2)nc2c1c(=O)n(C)c(=O)n2C | 19% | -8 | 3% | -122*
CCN(C(=O)COC(=O)c1ccccc1SCC(=O)NC1CCCCCCC1)C1CCS(=O)(=O)C1 (stereo unspecified) | 0% | · | 7% | -112*
O=C(NC1c2ccccc2-c2ccccc21)c1ccco1 | -6% | ? | -18%[38.3 µM] | ?
